According to PubChem BioAssay AID1159580 (chemical genetic matrix, 2015):
About 2,000 (36%) of roughly 5,500 compounds were called active. Another 18% or so got no clear call; they are omitted. Rule as the data show it: active = normalized growth mostly below about 0.91 (no sharp cut-off); inconclusive = no clear call, values can overlap the other calls; inactive = mostly above about 0.92. This is one part of the list.

Test: chemical genetic growth profiling, strain panel (AID 1159580);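 also: tested at 20 µM; growth read once vehicle control cultures reached saturation at 30 °C; 1 = growth at the plate median or of vehicle wells; lower values mean less growth of the strain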
Conditions: growth OD

Measured: normalized growth

CNC(Cc1c[nH]c2ccccc12)C(=O)O (centres undefined)
inactive: S. cerevisiae deletion strains, locus YJR066W, strain TOR1, stronger effect = lower value 0.932 | S. cerevisiae deletion strains, locus YKL009W, strain mrt4, stronger effect = lower value 0.99 | S. cerevisiae deletion strains, locus YKL068W, stronger effect = lower value 0.992 | S. cerevisiae deletion strains, locus YKL085W, strain MDH1 (second series), stronger effect = lower value 0.983 | S. cerevisiae deletion strains, locus YKL085W, strain MDH1, stronger effect = lower value 0.983 | S. cerevisiae deletion strains, locus YKL160W, strain elf1, stronger effect = lower value 0.973 | S. cerevisiae deletion strains, locus YKR001C, strain vps1, stronger effect = lower value 1 | S. cerevisiae deletion strains, locus YKR026C, strain gcn3, stronger effect = lower value 0.975 | S. cerevisiae deletion strains, locus YKR091W, strain srl3, stronger effect = lower value 0.976 | S. cerevisiae deletion strains, locus YLL001W, strain dnm1, stronger effect = lower value 0.972 | S. cerevisiae deletion strains, locus YLL026W, stronger effect = lower value 0.974 | S. cerevisiae deletion strains, locus YLL041C, strain sdh2, stronger effect = lower value 0.981 | S. cerevisiae deletion strains, locus YLR027C, strain aat2, stronger effect = lower value 0.965 | S. cerevisiae deletion strains, locus YLR039C, strain RIC1, stronger effect = lower value 1.03 | S. cerevisiae deletion strains, locus YLR058C, strain SHM2, stronger effect = lower value 0.989 | S. cerevisiae deletion strains, locus YLR102C, strain apc9, stronger effect = lower value 0.995 | S. cerevisiae deletion strains, locus YLR113W, strain HOG1, stronger effect = lower value 1.07 | S. cerevisiae deletion strains, locus YLR221C, strain rsa3, stronger effect = lower value 1.01 | S. cerevisiae deletion strains, locus YLR258W, strain gsy2, stronger effect = lower value 0.99 | S. cerevisiae deletion strains, locus YLR262C, strain YPT6 (second series), stronger effect = lower value 1.01 | S. cerevisiae deletion strains, locus YLR262C, strain YPT6, stronger effect = lower value 1.01 | S. cerevisiae deletion strains, locus YLR268W, strain sec22, stronger effect = lower value 1.03 | S. cerevisiae deletion strains, locus YLR320W, strain mms22, stronger effect = lower value 1.02 | S. cerevisiae deletion strains, locus YLR330W, strain CHS5, stronger effect = lower value 0.987 | S. cerevisiae deletion strains, locus YLR342W, strain FKS1 (second series), stronger effect = lower value 0.957 | S. cerevisiae deletion strains, locus YLR342W, strain FKS1, stronger effect = lower value 0.989 | S. cerevisiae deletion strains, locus YLR357W, strain rsc2, stronger effect = lower value 0.951 | S. cerevisiae deletion strains, locus YLR370C, strain arc18, stronger effect = lower value 0.987 | S. cerevisiae deletion strains, locus YLR371W, strain rom2, stronger effect = lower value 0.969 | S. cerevisiae deletion strains, locus YLR384C, strain iki3, stronger effect = lower value 1.01 | S. cerevisiae deletion strains, locus YLR418C, strain cdc73, stronger effect = lower value 0.983 | S. cerevisiae deletion strains, locus YML016C, strain PPZ1, stronger effect = lower value 0.984 | S. cerevisiae deletion strains, locus YML032C, strain rad52, stronger effect = lower value 0.963 | S. cerevisiae deletion strains, locus YML120C, strain ndi1, stronger effect = lower value 0.983 | S. cerevisiae deletion strains, locus YML124C, strain tub3, stronger effect = lower value 0.994 | S. cerevisiae deletion strains, locus YMR058W, strain fet3, stronger effect = lower value 0.981 | S. cerevisiae deletion strains, locus YMR078C, strain ctf18, stronger effect = lower value 0.984 | S. cerevisiae deletion strains, locus YMR125W, strain sto1, stronger effect = lower value 0.973 | S. cerevisiae deletion strains, locus YMR129W, stronger effect = lower value 0.988 | S. cerevisiae deletion strains, locus YMR205C, strain PFK2, stronger effect = lower value 0.965 | S. cerevisiae deletion strains, locus YMR223W, strain ubp8, stronger effect = lower value 0.972 | S. cerevisiae deletion strains, locus YMR231W, strain pep5, stronger effect = lower value 0.976 | S. cerevisiae deletion strains, locus YMR263W, strain SAP30, stronger effect = lower value 0.982 | S. cerevisiae deletion strains, locus YMR307W, strain GAS1, stronger effect = lower value 0.902 | S. cerevisiae deletion strains, locus YNL067W, strain RPL9B, stronger effect = lower value 0.988 | S. cerevisiae deletion strains, locus YNL071W, strain lat1, stronger effect = lower value 0.989 | S. cerevisiae deletion strains, locus YNL128W, strain TEP1, stronger effect = lower value 0.983 | S. cerevisiae deletion strains, locus YNL153C, strain GIM3, stronger effect = lower value 0.976 | S. cerevisiae deletion strains, locus YNL183C, strain NPR1, stronger effect = lower value 0.993 | S. cerevisiae deletion strains, locus YNL209W, strain ssb2, stronger effect = lower value 0.982 | S. cerevisiae deletion strains, locus YNL233W, strain BNI4, stronger effect = lower value 1 | S. cerevisiae deletion strains, locus YNL248C, strain rpa49, stronger effect = lower value 0.962 | S. cerevisiae deletion strains, locus YNL250W, strain rad50, stronger effect = lower value 0.961 | S. cerevisiae deletion strains, locus YNL271C, strain bni1, stronger effect = lower value 0.994 | S. cerevisiae deletion strains, locus YNL298W, strain CLA4, stronger effect = lower value 0.987 | S. cerevisiae deletion strains, locus YNL307C, strain MCK1, stronger effect = lower value 0.988 | S. cerevisiae deletion strains, locus YNL322C, strain KRE1 (second series), stronger effect = lower value 0.986 | S. cerevisiae deletion strains, locus YNL322C, strain KRE1, stronger effect = lower value 0.985 | S. cerevisiae deletion strains, locus YNR049C, strain mso1, stronger effect = lower value 0.978 | S. cerevisiae deletion strains, locus YNR052C, strain pop2, stronger effect = lower value 0.983 | S. cerevisiae deletion strains, locus YOL012C, strain htz1 1.5 | S. cerevisiae deletion strains, locus YOL147C, strain pex11, stronger effect = lower value 1.01 | S. cerevisiae deletion strains, locus YOR001W, strain rrp6, stronger effect = lower value 0.975 | S. cerevisiae deletion strains, locus YOR061W, strain CKA2, stronger effect = lower value 0.961 | S. cerevisiae deletion strains, locus YOR069W, strain VPS5, stronger effect = lower value 0.999 | S. cerevisiae deletion strains, locus YOR070C, strain gyp1, stronger effect = lower value 1 | S. cerevisiae deletion strains, locus YOR080W, strain dia2, stronger effect = lower value 0.99 | S. cerevisiae deletion strains, locus YOR083W, strain WHI5, stronger effect = lower value 0.975 | S. cerevisiae deletion strains, locus YOR106W, strain vam3, stronger effect = lower value 0.96 | S. cerevisiae deletion strains, locus YOR136W, strain idh2, stronger effect = lower value 0.991 | S. cerevisiae deletion strains, locus YOR144C, strain elg1, stronger effect = lower value 0.988 | S. cerevisiae deletion strains, locus YOR184W, strain ser1, stronger effect = lower value 0.985 | S. cerevisiae deletion strains, locus YOR231W, strain MKK1, stronger effect = lower value 1 | S. cerevisiae deletion strains, locus YOR265W, strain rbl2, stronger effect = lower value 0.974 | S. cerevisiae deletion strains, locus YOR270C, strain vph1, stronger effect = lower value 0.972 | S. cerevisiae deletion strains, locus YOR290C, strain snf2, stronger effect = lower value 0.934 | S. cerevisiae deletion strains, locus YOR316C, strain cot1, stronger effect = lower value 0.991 | S. cerevisiae deletion strains, locus YPL051W, strain arl3, stronger effect = lower value 0.99 | S. cerevisiae deletion strains, locus YPL055C, strain LGE1, stronger effect = lower value 0.953 | S. cerevisiae deletion strains, locus YPL078C, strain atp4, stronger effect = lower value 0.959 | S. cerevisiae deletion strains, locus YPL106C, strain sse1, stronger effect = lower value 0.985 | S. cerevisiae deletion strains, locus YPL240C, strain hsp82, stronger effect = lower value 0.989 | S. cerevisiae deletion strains, locus YPL256C, strain CLN2, stronger effect = lower value 0.978 | S. cerevisiae deletion strains, locus YPR119W, strain clb2, stronger effect = lower value 0.997 | S. cerevisiae deletion strains, locus YPR141C, strain kar3, stronger effect = lower value 0.986 | S. cerevisiae deletion strains, locus YPR163C, strain tif3, stronger effect = lower value 0.993 | S. cerevisiae deletion strains, locus YPR167C, strain met16, stronger effect = lower value 0.992 | S. cerevisiae deletion strains, strain wtn01, stronger effect = lower value 1.02 | S. cerevisiae strains, strain wild type, stronger effect = lower value 1
